Among the test systems are NCI-H23 lung; NCI-H226 lung; HOP-62 NSCLC; NCI-H460 lung; HOP-92 NSCLC; NCI-H522 lung; A549/ATCC NSCLC; 786-0 renal; COLO 205 colon; DU-145 prostate; K-562 leukemia; MALME-3M melanoma; MDA-MB-231 breast; RXF 393 renal; SF-268 CNS; SF-295 CNS; SF-539 CNS; UACC-257 melanoma; M14 melanoma; NCI-H322M lung.
Experiment in all cases: NCI-60 one-dose screen, 48 h (100 = growth as untreated, 0 = no growth, -100 = all killed)
Common to all, as to conditions: 10 µM unless noted

The panel holds about 83,000 compounds, 20% with a hit somewhere; the sample as a whole holds those more often.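 How to read the values: 0–100, growth inhibition (40 = 60% inhibited); 0, no net growth; -100 to 0, cell death (-40 = 40% of starting cells died; -100 = all dead).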 Values without a mark were called inactive. Activity calls are given as the source filed them. The calls were made as follows: active = growth percent below 10; inactive = the rest.

As for `CCN(CC)CC(O)c1cc(-c2ccc(Cl)cc2)nc2cc(Cl)ccc12` (stereo not given), the growth was 70.8% in the experiment with NCI-H23 lung; 78.5% in the experiment with NCI-H226 lung; 54.6% with HOP-62 NSCLC; -0.34% (active) in the experiment on NCI-H460 lung; 19.3% in the experiment on HOP-92 NSCLC; -70.4% (active) in the experiment with NCI-H522 lung. The growth with A549/ATCC NSCLC is 14.6%; in the experiment with 786-0 renal, 46.3%; with COLO 205 colon it was -73% (active); in the experiment with DU-145 prostate it was 17.9%; with K-562 leukemia, -27.2% (active); with MALME-3M melanoma it was 43%. The growth in the experiment with MDA-MB-231 breast was -3.65% (active); with RXF 393 renal, 28.9%; with SF-268 CNS it was 42.1%; in the experiment on SF-295 CNS, 31.7%; in the experiment with SF-539 CNS, 18%; with UACC-257 melanoma, -59.8% (active).

On to `Cc1cc(N/N=C/c2ccccn2)nc2ccccc12`, for which the growth is 14% with NCI-H23 lung; -1.94% (active) in the experiment on NCI-H226 lung; 3.05% (active) with NCI-H460 lung; -25.6% (active) in the experiment with NCI-H522 lung; 1.82% (active) with A549/ATCC NSCLC; 8.98% (active) in the experiment with 786-0 renal. Also, the growth in the experiment on COLO 205 colon is 20.5%; with DU-145 prostate it was 18.2%; with K-562 leukemia it was 9.21% (active); in the experiment with MALME-3M melanoma, 8.16% (active); in the experiment with MDA-MB-231 breast, 42%; with RXF 393 renal it was 8.96% (active). Besides, the growth with SF-268 CNS is 5.12% (active); in the experiment on SF-539 CNS, -37.8% (active); in the experiment on UACC-257 melanoma it was -22.6% (active); in the experiment on M14 melanoma it was -39.7% (active).

Consider `O=C1/C(=C/c2ccccc2)CCC/C1=C\c1ccccc1`, for which the growth with NCI-H23 lung is 88%; in the experiment with NCI-H226 lung, 96%; in the experiment with HOP-62 NSCLC, 109%; in the experiment with NCI-H522 lung it was 78.7%; in the experiment with A549/ATCC NSCLC it was 98.8%; in the experiment on 786-0 renal it was 87.7%. The growth is 127% in the experiment on COLO 205 colon; 90% in the experiment with DU-145 prostate; 62% with K-562 leukemia; 89.5% with MALME-3M melanoma; 98.9% in the experiment on MDA-MB-231 breast; 98% in the experiment with RXF 393 renal. In addition, the growth is 86.9% in the experiment on SF-268 CNS; 91.8% in the experiment with SF-295 CNS; 111% with SF-539 CNS; 84.5% with UACC-257 melanoma; 64% in the experiment on M14 melanoma.

For the compound `Cc1onc(-c2ccccc2)c1C(=O)N/N=C/c1cc(Cl)cc(Cl)c1O`, the growth in the experiment with NCI-H23 lung was 53.2%; in the experiment on NCI-H322M lung, 16%; with HOP-62 NSCLC it was 39.3%; in the experiment on HOP-92 NSCLC it was 49.3%; in the experiment on NCI-H522 lung it was 28.7%; with A549/ATCC NSCLC, 21.9%. Besides, the growth is 27.4% in the experiment on 786-0 renal; 16.9% with COLO 205 colon; 44.6% in the experiment on DU-145 prostate; 29.4% in the experiment on K-562 leukemia; 34.4% with MDA-MB-231 breast; 64.1% in the experiment with RXF 393 renal. Moreover, the growth was 34.1% with SF-268 CNS; -5.54% (active) with SF-295 CNS; 16.5% in the experiment with SF-539 CNS; 17.4% with UACC-257 melanoma; 14.3% with M14 melanoma.

Take `CC(C)c1ccc(C(=O)OC2CCCC2)cc1`: the growth was 100% in the experiment with NCI-H23 lung; 99.2% with NCI-H322M lung; 105% in the experiment with NCI-H460 lung; 80.2% in the experiment with HOP-92 NSCLC; 103% in the experiment with NCI-H522 lung; 117% in the experiment with A549/ATCC NSCLC. The growth in the experiment on 786-0 renal was 107%; in the experiment with COLO 205 colon, 103%; in the experiment on DU-145 prostate, 106%; with K-562 leukemia it was 120%; in the experiment on MALME-3M melanoma, 101%; in the experiment on MDA-MB-231 breast, 103%. The growth was 118% with RXF 393 renal; 95.1% in the experiment on SF-268 CNS; 106% with SF-295 CNS; 108% in the experiment with SF-539 CNS; 125% in the experiment on UACC-257 melanoma; 93.9% in the experiment on M14 melanoma.

For `COc1cc(NCc2ccc3nc(N)nc(N)c3c2C)cc(OC)c1OC` (tested in a mixture with another compound), the growth is 16.1% in the experiment on NCI-H23 lung; 47.5% in the experiment on NCI-H226 lung; 29.8% in the experiment on HOP-62 NSCLC; 14.1% with NCI-H460 lung; 22.3% with NCI-H522 lung; 36.9% in the experiment on A549/ATCC NSCLC. Also, the growth in the experiment with 786-0 renal was 15.5%; with COLO 205 colon it was 40.2%; with DU-145 prostate, 49.6%; in the experiment with K-562 leukemia, 27.9%; in the experiment on MALME-3M melanoma, 37.2%; in the experiment on MDA-MB-231 breast, 61.6%. Also, the growth is 30.1% in the experiment with RXF 393 renal; 24.1% with SF-268 CNS; 17.1% with SF-295 CNS; 25.3% in the experiment with SF-539 CNS; 23.5% with UACC-257 melanoma; 20.9% in the experiment on M14 melanoma.

As to `O=C(O)c1cccc2cccc(-c3c4ccc(=O)c(O)c-4oc4c(O)c(O)ccc34)c12`, the growth in the experiment on NCI-H23 lung was 89.3%; with NCI-H226 lung, 95.5%; with NCI-H460 lung, 100%; in the experiment on HOP-92 NSCLC, 93.8%; in the experiment on NCI-H522 lung it was 90.9%; in the experiment with A549/ATCC NSCLC, 96.4%. For the same compound, the growth was 98.8% in the experiment on 786-0 renal; 111% in the experiment on COLO 205 colon; 98.2% in the experiment with DU-145 prostate; 70.6% with K-562 leukemia; 102% with MALME-3M melanoma; 83% in the experiment on MDA-MB-231 breast. Besides, the growth with RXF 393 renal is 94.4%; in the experiment on SF-268 CNS it was 92.8%; with SF-295 CNS, 103%; in the experiment with SF-539 CNS, 89.4%; in the experiment on UACC-257 melanoma, 110%; with M14 melanoma it was 92.5%.

On to `NNc1cccc([N+](=O)[O-])c1`, for which the growth is 103% in the experiment on NCI-H226 lung; 89% in the experiment with NCI-H322M lung; 108% in the experiment on NCI-H460 lung; 61.4% in the experiment on NCI-H522 lung; 96.7% with A549/ATCC NSCLC; 86.4% with 786-0 renal. The growth in the experiment with COLO 205 colon was 110%; in the experiment with DU-145 prostate, 104%; in the experiment on MALME-3M melanoma, 101%; with MDA-MB-231 breast, 58.9%; in the experiment with RXF 393 renal it was 122%; in the experiment with SF-268 CNS it was 72.6%. In addition, the growth in the experiment with SF-295 CNS was 89.5%; with SF-539 CNS it was 100%; with UACC-257 melanoma, 99%; with M14 melanoma it was 99.9%.

As for `Oc1ccc(Nc2ccc3ccccc3c2)cc1`, the growth in the experiment on NCI-H23 lung is 69%; in the experiment with NCI-H226 lung, 89.2%; in the experiment with HOP-62 NSCLC it was 57.4%; with NCI-H460 lung it was 59.4%; in the experiment with A549/ATCC NSCLC, 55.3%; with 786-0 renal it was 46.7%. In addition, the growth was 96.1% in the experiment with COLO 205 colon; 51.2% in the experiment on DU-145 prostate; 26.5% in the experiment with K-562 leukemia; 92.9% in the experiment on MALME-3M melanoma; 36% in the experiment on MDA-MB-231 breast; 78.3% with RXF 393 renal. Also, the growth is 50.4% with SF-268 CNS; 67.7% in the experiment with SF-295 CNS; 36.6% in the experiment with SF-539 CNS; 73.7% in the experiment with UACC-257 melanoma; 53.3% in the experiment on M14 melanoma.

For the origin of these results see PubChem BioAssay (NCI).
